# Screening data from PubChem.
# Hits are enriched below; roughly 6.7% of the tested compounds scored in any of these assays.
# T cruzi growth-1: T. cruzi proliferation inhibition; AID 624255; inhibition, % at 8.34 µM; T. cruzi beta-gal in NIH3T3, GalScreen luminescence, 90 h; 77,000 compounds, 5.9% hits;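 active = mean inhibition above about 93%, with at least 55% of replicates each passing it, limit read from the data, passing the limit was not always enough; inconclusive = only one of those two conditions holds; inactive = neither condition holds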
# C diff growth: C. difficile growth inhibition; Clostridium difficile clinical isolate growth, OD600, 24 h; active compounds read low; growth activity, negative = inhibition, % at 16 µg/mL (by protocol); 86,000 compounds, 0.25% hits;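 active = mean growth activity at or below -80% and every replicate also at or below -80%; inconclusive = mean at or below -80% but some replicate above -80%; inactive = mean growth activity above -80%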;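 note: 0% = DMSO wells and -100% = levofloxacin 16 µg/mL wells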
# Pf Dd2 growth: inhibitors of Plasmodium falciparum Dd2 growth; P. falciparum Dd2 growth, SYBR Green, 72 h; active compounds read low; activity change, % at 10 µM; 94,000 compounds, 2.3% hits; AID 1159554; in the data active = activity change below about -80%; inconclusive = no clear call, values can overlap the other calls
# T cruzi growth-2: Trypanosoma cruzi proliferation inhibition; 5,600 compounds, 72% hits; T. cruzi beta-gal in NIH3T3, GalScreen luminescence, 90 h; inhibition, % at 8.35 µM; shares compounds with T cruzi growth-1;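 active = mean replicate inhibition above about 95% and at least 55% of replicates individually reaching it, limit read from the data; inconclusive = only one of the two criteria is met; inactive = neither criterion is met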
# T cruzi growth-3: inhibitors of T. cruzi proliferation; T. cruzi beta-gal in NIH3T3, GalScreen luminescence, 90 h; 5,600 compounds, 21% hits; shares compounds with T cruzi growth-1; AID 651740; inhibition, % at 2.09 µM;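 active = mean inhibition above about 95%, with at least 55% of replicates also reaching it, limit read from the data; inconclusive = meets just one of the two conditions; inactive = meets neither condition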;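 note: plate controls were neutral control median for no effect and positive control median for full effect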
# 3T3 cytotox: NIH/3T3 (mouse) viability loss | shares compounds with T cruzi growth-1 | NIH/3T3 viability, CellTiter-Glo ATP luminescence, 90 h | cytotoxicity (signal decrease), % at 8.35 µM | 5,600 compounds, 14% hits | AID 651742;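 active = mean signal decrease across replicates above about 35% based on untreated-well scatter, with enough replicates individually passing, limit read from the data; inconclusive = no rule stated though some were filed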;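 note: 0% = median of neutral control wells and 100% = median of positive control wells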
# NIH3T3 tox 2: cytotoxicity in mouse NIH/3T3 fibroblasts; shares compounds with T cruzi growth-1; NIH/3T3 viability, CellTiter-Glo ATP luminescence, 90 h; inhibition, % at 24.9 µM; 5,600 compounds, 56% hits; AID 651744;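 active = mean loss of cell viability signal at or above a set limit, and enough replicates individually reaching it; inconclusive = meets only the mean limit or only the replicate share; inactive = meets neither condition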;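 note: 0% = median of neutral control wells and 100% = median of positive control wells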
# Numbers without * were called inactive; ? = inconclusive; nt = no result shown.
SMILES,T cruzi growth-1,C diff growth,Pf Dd2 growth,T cruzi growth-2,T cruzi growth-3,3T3 cytotox,NIH3T3 tox 2
C[C@H]1CN([C@@H](C)CO)C(=O)c2cccc(NC(=O)c3ccc(-c4nccs4)cc3)c2O[C@H]1CN(C)C(=O)Nc1ccccc1,-68,4,-10,nt,nt,nt,nt
C[C@H]1CN([C@@H](C)CO)C(=O)CCCn2cc(nn2)CO[C@@H]1CN(C)C(=O)Nc1cccc(C(F)(F)F)c1,28,3,-7,nt,nt,nt,nt
C[C@H]1CCCCO[C@H](CN(C)S(=O)(=O)c2ccc(Cl)cc2)[C@@H](C)CN([C@@H](C)CO)C(=O)c2cc(NC(=O)NC3CCCCC3)ccc2O1,87,2,nt,nt,nt,nt,nt
O=C(Nc1ccccc1)NC1(c2cn(CC(=O)N3CCN(c4ccccc4)CC3)nn2)CCCCC1,nt,-2,nt,nt,nt,nt,nt
CCC(=O)N[C@@H]1C=C[C@@H](CC(=O)NCc2cc(F)cc(F)c2)O[C@@H]1CO,-7,nt,25,nt,nt,nt,nt
O=C(C[C@@H]1CC[C@@H]2[C@H](COC[C@@H](O)CN2S(=O)(=O)c2ccc(F)cc2)O1)NCCN1CCCCC1,51,nt,1,nt,nt,nt,nt
CCCNC(=O)Nc1ccc2c(c1)C(=O)N(C)C[C@H](OC)[C@H](C)CN(Cc1cncnc1)[C@@H](C)CO2,2,-1,12,nt,nt,nt,nt
CCCC#Cc1ccc2c(c1)O[C@@H](CN(C)C(=O)CC1CC1)[C@@H](C)CN([C@H](C)CO)S2(=O)=O,73,-4,-49,nt,nt,nt,nt
CC(C)(C)[S@](=O)N1Cc2cc(C(=O)NCc3ccncc3)nc(-c3cccc(-c4ccc(C#N)cc4)c3)c2[C@@H]1CCO,99*,nt,-67,103*,57,18,?
OC[C@@H]1[C@H](c2ccc(-c3cccnc3)cc2)[C@H]2CN(CC3CCOCC3)CCCCN12,97*,-4,-48,?,83,-9,7
COc1cccc(CN(C)C[C@H]2OCc3ccccc3-c3ccccc3C(=O)N([C@H](C)CO)C[C@@H]2C)c1,65,-12,-20,nt,nt,nt,nt
COc1ccc2c3c(n(C)c2c1)[C@@H](CO)N(C(=O)Nc1ccc(F)cc1)CC31CCN(S(=O)(=O)c2cccc(C)c2)CC1,nt,8,-44,nt,nt,nt,nt
COCC#Cc1ccc2c(c1)O[C@H](CN(C)C(=O)Nc1ccccc1F)[C@H](C)CN([C@@H](C)CO)S2(=O)=O,49,2,-29,nt,nt,nt,nt
CCN1[C@@H]2c3ccc(-c4ccccc4F)c(=O)n3C[C@H]1[C@H](CO)[C@H]2C(=O)N1CCCCC1,-2,0,21,nt,nt,nt,nt
C[C@H]1CN([C@@H](C)CO)C(=O)c2cccc(NC(=O)c3cnccn3)c2O[C@@H]1CN(C)Cc1ccc(Cl)c(Cl)c1,109*,18,-8,84,-3,-11,50*
COc1cccc(C#Cc2ccc([C@H]3[C@@H](CO)N(C(=O)C4CC4)[C@H]3C#N)cc2)c1,98*,6,-76,103*,113*,6,18
C[C@H](CO)N1C[C@H](C)[C@H](CN(C)Cc2ccc3c(c2)OCO3)Oc2c(NC(=O)c3ccncc3)cccc2C1=O,97*,0,2,85,78,3,16
COc1ccc2c3c([nH]c2c1)[C@@H](CO)N(Cc1ccc(F)cc1)CC31CN(Cc2ccccn2)C1,nt,8,?,nt,nt,nt,nt
C[C@H](CO)N1C[C@H](C)[C@H](CN(C)Cc2ccc3c(c2)OCO3)Oc2ccc(NC(=O)Cc3ccccc3)cc2CC1=O,106*,-2,-28,39,-4,-9,17
C[C@@H]1CN([C@@H](C)CO)S(=O)(=O)c2ccc(C#CC(C)(C)O)cc2O[C@@H]1CN(C)Cc1ccc(-c2ccccc2)cc1,121*,7,-6,93,115*,5,103*
C[C@@H]1CN([C@H](C)CO)C(=O)c2cc(NC(=O)Nc3cccc4ccccc34)ccc2O[C@H]1CN(C)Cc1ccccc1,54,1,-20,nt,nt,nt,nt
C[C@H](O)C#Cc1ccc([C@H]2[C@@H](CO)N3CCCCN(C(=O)c4ccncc4)C[C@H]23)cc1,24,-4,19,nt,nt,nt,nt
COCC(=O)N1C[C@@H](C)[C@H](OC)CN(C)C(=O)c2ccc(NC(=O)c3ccc(F)cc3)cc2OC[C@@H]1C,-38,nt,22,nt,nt,nt,nt
CN1CCN(C(=O)C[C@@H]2CC[C@H]3[C@@H](COc4ccc(NC(=O)C5CCCCC5)cc4C(=O)N3C)O2)CC1,-56,5,0,nt,nt,nt,nt
Cc1noc(C)c1NC(=O)N(C)C[C@@H]1OCCCC[C@@H](C)Oc2ccc(NS(=O)(=O)c3ccc(Cl)cc3)cc2C(=O)N([C@H](C)CO)C[C@@H]1C,-14,-3,10,nt,nt,nt,nt
SMILES,T cruzi growth-1,C diff growth,Pf Dd2 growth,T cruzi growth-2,T cruzi growth-3,3T3 cytotox,NIH3T3 tox 2
Cc1noc(C)c1NC(=O)Nc1ccc2c(c1)C(=O)N([C@@H](C)CO)C[C@@H](C)[C@@H](CN(C)C(=O)Nc1ccc(C(F)(F)F)cc1)OCCCC[C@@H](C)O2,43,-6,-79,nt,nt,nt,nt
COc1ccccc1-c1ccc([C@@H]2[C@H](CO)N3CCCCN(C(=O)NC4CCCC4)C[C@@H]23)cc1,54,23,13,nt,nt,nt,nt
CC(C)CC#Cc1cnc2c(c1)C(=O)N([C@@H](C)CO)C[C@@H](C)[C@@H](CN(C)C(=O)Nc1cc(F)ccc1F)O2,?,3,-57,104*,42,36*,74*
C[C@@H]1CN([C@@H](C)CO)C(=O)c2cc(NC(=O)Nc3ccc4c(c3)OCO4)ccc2O[C@@H]1CN(C)Cc1ccc(Cl)c(Cl)c1,?,nt,7,97*,95,57*,90*
Cc1noc(C)c1NC(=O)Nc1ccc2c(c1)CC(=O)N([C@H](C)CO)C[C@H](C)[C@@H](CN(C)Cc1ccc(Oc3ccccc3)cc1)O2,26,46,-42,nt,nt,nt,nt
O=C(Nc1cc(F)ccc1F)N1CCCCN2[C@H](C1)[C@@H](c1ccc(-c3cncnc3)cc1)[C@@H]2CO,105*,4,14,4,-14,-16,-2
COc1ccccc1-c1cn(CC[C@H]2CC[C@H](NC(=O)NC(C)C)[C@H](CO)O2)nn1,24,0,-5,nt,nt,nt,nt
O=C(C1CCC1)N1CCCCN2[C@H](C1)[C@H](c1ccc(C#CC3CCCC3)cc1)[C@@H]2CO,103*,12,15,108*,54,27,104*
COc1ccc(CN2CC3(CN(Cc4ccccc4OC)C3)c3c([nH]c4cc(OC)ccc34)[C@H]2CO)cc1,nt,7,-66,nt,nt,nt,nt
